TEAD-YAP inh – TEAD-YAP interaction inhibition, primary screen, TEAD-YAP interaction inhibitor project, luminescence, HEK-TIYL cells | 640,000 tested, 1.4% active | TEAD-Gal4/YAP UAS-luciferase luminescence | AID 1259422, 2018 | inhibition, % at 9.12 µM; in the data active means inhibition above about 32%;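 further: 0% = median of test compound wells and 100% = reference inhibitor wells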
MITF primary – MITF inhibitors, primary screen, biochemical, AlphaScreen, human. Microphthalmia-associated transcription factor (Homo sapiens), O75030. inhibition, % at 2.6 µM. 650,000 tested, 0.91% active. AlphaScreen MITF homodimerization, bead proximity signal. AID 1259374, 2018; in the data active means inhibition above about 50%;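 further: 0% = vehicle wells with protein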
GPR151 activ – activators of human GPR151, primary screen, cell-based, PathHunter beta-arrestin, luminescence | G-protein coupled receptor 151 (Homo sapiens), Q8TDV0 | PathHunter beta-arrestin GPR151 cells | activation, % at 11.2 µM | 650,000 tested, 1% active; in the data active means activation above about 4.9%;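 further: 0% = median of compound wells and 100% = cells with positive control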
FBW7 act – FBW7 E3 ligase activators, primary screen, biochemical, AlphaScreen, human; F-box/WD repeat-containing protein 7 (Homo sapiens), Q969H0; AlphaScreen FBW7–phospho-cyclin E peptide binding, activator screen; normalized activity (activation), % at 26.1 µM; 650,000 tested, 0.13% active; AID 1259310, 2017; in the data active means normalized activity above about 1.9%;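 further: purified mutant Fbw7 with reduced substrate affinity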
Target sequence (Q969H0 whole entry, looked up): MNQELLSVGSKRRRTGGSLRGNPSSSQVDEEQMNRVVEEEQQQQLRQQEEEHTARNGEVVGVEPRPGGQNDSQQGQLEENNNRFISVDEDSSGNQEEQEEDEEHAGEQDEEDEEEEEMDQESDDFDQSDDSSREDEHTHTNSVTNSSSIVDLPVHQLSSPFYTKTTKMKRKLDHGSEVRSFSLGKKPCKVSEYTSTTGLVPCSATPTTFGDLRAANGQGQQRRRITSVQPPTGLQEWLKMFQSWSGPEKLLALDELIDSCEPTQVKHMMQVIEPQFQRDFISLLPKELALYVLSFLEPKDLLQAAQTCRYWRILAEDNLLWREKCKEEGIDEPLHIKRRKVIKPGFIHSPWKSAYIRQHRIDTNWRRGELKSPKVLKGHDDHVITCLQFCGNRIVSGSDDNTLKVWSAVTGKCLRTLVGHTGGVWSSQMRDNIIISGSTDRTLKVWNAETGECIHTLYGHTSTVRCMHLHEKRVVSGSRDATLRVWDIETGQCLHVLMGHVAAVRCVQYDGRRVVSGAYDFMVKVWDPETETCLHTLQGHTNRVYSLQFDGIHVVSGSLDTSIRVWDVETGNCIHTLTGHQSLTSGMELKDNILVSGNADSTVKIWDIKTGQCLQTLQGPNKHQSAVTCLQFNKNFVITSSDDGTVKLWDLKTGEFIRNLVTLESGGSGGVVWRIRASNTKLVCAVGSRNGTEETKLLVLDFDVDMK
GPR151 conf act – GPR151 activators, triplicate retest, confirmation, cell-based, PathHunter beta-arrestin, luminescence | shares compounds with GPR151 activ | GPR151 PathHunter beta-arrestin cells, 90 min; % of EA-reagent control over plate median | activation, % at 11.2 µM | 6,700 tested, under 10 active | AID 1508609, 2020;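 active means mean percent activation across replicates above the confirmation screen cutoff of 4.91%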
GPR119 counter – GPR119 activators in beta-arrestin cells, counter-screen for GPR151 activator project, cell-based, PathHunter beta-arrestin, luminescence, triplicate | 6,700 tested, 0.3% active | 90 min; 0 = compound-well median, 100 = enzyme-acceptor control | shares compounds with GPR151 activ | activation, % at 11.2 µM | AID 1508611, 2020;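 active means mean percent activation in the counterscreen above 29.09%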;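 further: counterscreen on off-target GPR119 to flag nonselective hits from the GPR151 activator screen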
* hit, by the source's call; . = not tested or not shown; ! = not active in a repeat. An excerpt weighted towards active compounds, which were near 3.5% of everything screened.

SMILES	TEAD-YAP inh	MITF primary	GPR151 activ	FBW7 act	GPR151 conf act	GPR119 counter
CC(=O)Nc1ccc(Nc2nc(Nc3ccc(N4CCOCC4)cc3)ncc2C)cc1	12.2	11.1	1.9	0.0	.	.
Cc1ccc(-c2nnc(Nc3ccc(Br)cc3)c3ccccc23)cc1S(=O)(=O)N1CCOCC1	2.8	-9.6	5.0*	-0.3	0.4	1.9
CCOCCn1c(=NC(=O)c2ccco2)sc2cc(C)ccc21	-46.7	-6.9	5.8*	0.1	1.4	3.8
c1ccc(OCCNc2ncnc3nc(Nc4nccc5ccccc45)[nH]c23)cc1	-2.2	14.2	1.7	-0.2	.	.
NC(CC(=O)O)C(=O)O (stereo not given)	-16.6	12.4	7.8*	-0.1	0.4	3.2
COc1cccc(CN2CCN(Cc3cccc(OC)c3)C(CCO)C2)c1 (stereo not given)	-1.4	-8.4	-0.6	0.0	.	.
COc1ccc(-c2c[n+](CC(=O)OC3CC(C)CCC3C(C)C)c3n2CCCCC3)cc1 (stereo not given)	86.2*	17.9	5.3*	0.0	1.2	-0.9
COc1ccc(CCNc2ccc(N3C(=O)C4C5C=CC(C5)C4C3=O)cc2[N+](=O)[O-])cc1 (stereo not given)	17.0	8.6	-0.1	0.0	.	.
CCC(=O)OC1(C)C(=O)C=C2C=C(c3ccc(C#N)cc3)OC=C2C1=O (stereo not given)	.	-18.2	5.0*	0.1	0.7	6.0
CCOc1ccc(-c2nnc(SCC(N)=O)n2-c2ccccc2)cc1	-3.1	-11.0	0.1	0.7	.	.
COc1cc2c(-c3ccccc3Br)nc3c(c(C)nn3-c3ccccc3)c2cc1OC	9.9	10.4	0.3	0.0	.	.
C=CCNC(=O)CCCOc1ccc(Cl)cc1Cl	-18.4	3.9	0.5	0.1	.	.
COc1cc(SC)ccc1C(=O)Nc1ccc2c(c1)OC(C)(C)O2	-54.5	-10.2	5.2*	-0.1	-0.4	-1.2
O=C1C(N2CCCCC2)=C(N2CCOCC2)C(=O)c2ccccc21	9.9	4.6	0.0	-0.1	.	.
Cc1ccc(C(C)C)c(OC2=NS(=O)(=O)c3cc([N+](=O)[O-])ccc32)c1	6.2	15.6	12.9*	0.0	-0.8	-6.4
CC(=O)c1cc(C)ccc1OC(=O)c1ccc([N+](=O)[O-])cc1	-0.6	7.7	6.4*	-0.1	0.8	-8.8
Cc1ccc(S(=O)(=O)C2(C(=O)NCCc3ccccc3)CC2)cc1	6.2	8.9	-0.9	0.7	.	.
CC(C)(C)c1ccc(C(=O)Nc2ccc(NC(=O)c3cc4ccccc4oc3=O)cc2)cc1	-2.6	-3.7	1.0	-0.1	.	.
NC(=O)c1ccccc1NC(=O)CCN1C(=O)c2cccc([N+](=O)[O-])c2C1=O	-1.2	8.9	5.4*	0.8	-1.1	7.8
O=S(=O)(/C=C/c1ccccc1)N1CCN(C/C=C/c2ccccc2)CC1	1.1	10.5	0.4	-0.1	.	.
O=C1CCC(CCC(=O)N2CCCC(c3ccccc3)C2)(Cc2cccs2)N1 (stereo not given)	5.2	2.2	1.7	0.2	.	.
CCCCNS(=O)(=O)c1ccc(OC)c(Cl)c1Cl	1.1	-8.4	-0.2	-0.1	.	.
O=[N+]([O-])c1ccc(C2NN=C(Cc3ccccc3)S2)cc1 (stereo not given)	-43.2	-7.1	-0.8	-0.2	.	.
CC(=O)N1CCc2ccc(S(=O)(=O)N3CCCc4ccccc43)cc21	54.0*	4.9	6.7*	-0.3	-0.1	2.5
CCCC1(C)N=C(c2ccc3c(c2)OCO3)CC(c2ccccc2O)N1 (stereo not given)	-54.7	7.8	-1.1	0.0	.	.
SMILES	TEAD-YAP inh	MITF primary	GPR151 activ	FBW7 act	GPR151 conf act	GPR119 counter
CC(=O)Nc1ccc(/C=C(\c2nc3ccccc3[nH]2)S(=O)(=O)c2ccccc2)cc1	-2.8	6.1	6.6*	0.0	-0.1	2.8
COc1ccc(OC)c(C2=NNC(=NCc3ccc4c(c3)OCO4)SC2)c1	-5.4	-3.9	5.6*	-0.1	1.4	10.1
CN(Cc1nc(-c2ccccc2)no1)S(=O)(=O)c1ccc(Cl)cc1	4.7	2.6	5.5*	0.1	-0.8	-7.8
N#C/C(=C\c1ccc(OCC(=O)O)cc1)C(N)=S	-6.3	4.4	6.4*	0.5	-0.3	-5.0
COc1ccc(S(=O)(=O)N2CCc3ccccc3C2)cc1I	9.0	10.3	0.3	0.2	.	.
CCCc1nc(C(C)(C)O)c(C(=O)OCc2oc(=O)oc2C)n1Cc1ccc(-c2ccccc2-c2nn[nH]n2)cc1	-1.2	-9.4	11.5*!	0.0	0.1	1.3
COc1ccc(/C=C2\SC(N)=NC2=O)cc1OC	-1.7	18.8	9.1*	0.0	0.3	10.5
COCCNC(=O)Cn1cc(/C=C(\C#N)C(=O)Nc2ccc(F)cc2)c2ccccc21	-3.6	-5.3	3.4	-0.1	.	.
O=S(=O)(NCc1ccco1)c1cccc2c(S(=O)(=O)NCc3ccco3)cccc12	-1.2	10.6	0.4	0.1	.	.
CCCc1nnc(NC(=O)NCN2C(=O)C3C4C=CC(C4)C3C2=O)s1 (stereo not given)	5.8	-7.1	1.7	-0.1	.	.
Cc1ccc(OCCOc2ccc(Oc3nc(N(C)C)nc(N(C)C)n3)nn2)cc1	-7.3	9.0	5.3*	-0.1	0.6	12.3
Cc1nnc2ccc(SCC(=O)N3CCN(Cc4ccc5c(c4)OCO5)CC3)nn12	-6.5	16.5	5.7*	0.2	1.0	5.1
CC1CN(CC(=O)NC(=O)NC(C)(C)C)CC(C)O1 (stereo not given)	2.6	7.7	-1.4	-0.1	.	.
CCNC(=O)C(=O)NCC1OCCCN1S(=O)(=O)c1ccccc1 (stereo not given)	0.3	1.8	5.2*	0.1	-0.2	-9.1
CSc1cccc(CN2CCN(Cc3ccccc3F)C(CCO)C2)c1 (stereo not given)	-0.7	13.0	12.8*	-0.1	0.8	-2.6
N#CC1=C2C=CC=CN2C(c2ccccc2)(C(F)(F)F)NC1=O (stereo not given)	-4.8	3.1	-0.8	-0.1	.	.
O=C(N/N=C/c1ccc(O)cc1)c1cccc(O)c1	23.2	-2.1	-5.9	-0.1	.	.
Cc1ccc(N2C(=O)C3CCCCC3C2=O)cc1F (stereo not given)	12.1	13.9	8.1*	0.2	0.2	2.4
O=C1CSC(c2ccc(F)c(F)c2)N1c1ccc2ccccc2c1 (stereo not given)	-17.6	1.8	-2.6	-0.2	.	.
CCOC1OC(=O)C(Cl)=C1Nc1cccc(C)c1 (stereo not given)	5.8	-0.8	5.0*	-0.1	-0.3	2.9
O=C(NCC1Cc2cccc(-c3ccncc3)c2O1)c1cccc(Cn2cccn2)c1 (stereo not given)	2.2	-2.7	9.0*	-0.1	0.3	8.3
CCOC(=O)c1ccc(NC(=S)Nc2ccccn2)cc1	-42.6	16.4	5.0*!	0.1	0.8	14.9

Compound activity as filed in PubChem.
